Active and inactive are the calls of the source. The calls were made as follows: active = hit-call score of the fitted dose curve at least 0.9, where 1 is the maximum; inactive = score below 0.9.
Tests used:
Conditions in all cases: mRNA level, 48 h; actives raise or lower the signal
CYP2C9 (gene 1559) = assay: LTEA_HepaRG_CYP2C9: Life Technologies and Expression Analysis (LTEA) Assay for CYP2C9 using HepaRG (AID 2283484)
Summary of the method: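 CYP2C9 transcript level, quantified by TaqMan qRT-PCR against three housekeeping genes, was fitted bidirectionally relative to 0.5% DMSO. HepaRG cultures were treated 48 h, in duplicate, at eight half-log concentrations topping at 100 uM.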

CYP2E1 (gene 1571) = assay: LTEA_HepaRG_CYP2E1: Life Technologies and Expression Analysis (LTEA) Assay for CYP2E1 using HepaRG (AID 2283485)
Summary of the method: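 CYP2E1 transcript measured by Fluidigm qRT-PCR against three housekeeping genes in human HepaRG cells treated 48 h (top 100 uM, half-log steps, 0.5% DMSO vehicle). Gain or loss fitted relative to DMSO baseline.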

CYP4A11 (gene 1579) = assay: LTEA_HepaRG_CYP4A11: Life Technologies and Expression Analysis (LTEA) Assay for CYP4A11 using HepaRG (AID 2283486)
Summary of the method: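 Differentiated HepaRG cells, serum-free induction medium, exposed 48 h in duplicate to 8-point half-log series from 100 uM in 0.5% DMSO. CYP4A11 mRNA measured by qRT-PCR, normalized to ACTB, GAPDH, POLR2A; bidirectional fit versus DMSO.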

[1] = read-out: Cytochrome P450 3A4 (Homo sapiens) (UniProt P08684); assay: LTEA_HepaRG_CYP3A4: Life Technologies and Expression Analysis (LTEA) Assay for CYP3A4 using HepaRG (AID 2283487)
Summary of the method: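 HepaRG, 48 h exposure, 8-pt CRC from 100 uM (half-log), 0.5% DMSO, duplicates; serum-free induction medium. Readout: CYP3A4 mRNA, qRT-PCR, ACTB/GAPDH/POLR2A normalization. Bidirectional fit vs DMSO.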

[2] = read-out: DNA damage-inducible transcript 3 (DDIT3), DDIT3 (gene 1649); assay: LTEA_HepaRG_DDIT3: Life Technologies and Expression Analysis (LTEA) Assay for DNA damage-inducible transcript 3 (DDIT3) using HepaRG (AID 2283488)
Summary of the method: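 DDIT3 transcript was quantified by qRT-PCR with ACTB/GAPDH/POLR2A normalization after 48 h chemical treatment of differentiated HepaRG cells in 0.5% DMSO. Dosing was eight-point, half-log, top 100 uM, duplicate wells. Curves fitted bidirectionally versus DMSO.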

[3] = read-out: Ezrin (EZR), EZR (gene 7430); assay: LTEA_HepaRG_EZR: Life Technologies and Expression Analysis (LTEA) Assay for Ezrin (EZR) using HepaRG (AID 2283491)
Summary of the method: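 Read-out is EZR transcript level by qRT-PCR, normalized to three housekeeping genes and fitted bidirectionally against the DMSO control. Human HepaRG cells received test chemicals for 48 h at eight half-log concentrations up to 100 uM in 0.5% DMSO.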

[4] = read-out: Cytochrome P450 3A7 (Homo sapiens) (UniProt P24462); assay: LTEA_HepaRG_CYP3A7: Life Technologies and Expression Analysis (LTEA) Assay for CYP3A7 using HepaRG (AID 2283492)
Summary of the method: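 HepaRG cells plated 48 h, then dosed in serum-free induction medium for 48 h at 8 concentrations (top 100 uM, half-log steps, 0.5% DMSO). CYP3A7 mRNA by qRT-PCR, normalised to ACTB/GAPDH/POLR2A; bidirectional fit versus DMSO.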

CYP3A5 (gene 1577) = assay: LTEA_HepaRG_CYP3A5: Life Technologies and Expression Analysis (LTEA) Assay for CYP3A5 using HepaRG (AID 2283493)
Summary of the method: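 mRNA levels were quantified by qRT-PCR on Fluidigm arrays and normalized to three housekeeping genes. Differentiated HepaRG cells received 48 h exposure (top 100 uM, half-log steps, 0.5% DMSO vehicle, duplicate); bidirectional fitting versus DMSO.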

[5] = read-out: Fatty Acid-Binding Protein 1 (FABP1), FABP1 (gene 2168); assay: LTEA_HepaRG_FABP1: Life Technologies and Expression Analysis (LTEA) Assay for Fatty Acid-Binding Protein 1 (FABP1) using HepaRG (AID 2283494)
Summary of the method: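 FABP1 expression by TaqMan qRT-PCR, normalised to three housekeeping genes, in HepaRG cells after 48 h chemical treatment. Eight-point half-log series topping at 100 uM in 0.5% DMSO, duplicates; gain or loss fitted relative to vehicle.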

[6] = read-out: Cytochrome P450 4A22 (Homo sapiens) (UniProt Q5TCH4); assay: LTEA_HepaRG_CYP4A22: Life Technologies and Expression Analysis (LTEA) Assay for Cytochrome P450 4A22 (CYP4A22) using HepaRG (AID 2283495)
Summary of the method: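 qRT-PCR of CYP4A22 mRNA (Fluidigm TaqMan, normalized to three housekeeping genes) after 48 h chemical exposure of HepaRG cells; 8-point half-log series, top 100 uM, 0.5% DMSO vehicle. Bidirectional curve fitting vs DMSO baseline.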

[7] = read-out: Cytochrome P450 7A1 (Homo sapiens) (UniProt P22680); assay: LTEA_HepaRG_CYP7A1: Life Technologies and Expression Analysis (LTEA) Assay for Cytochrome P450 7A1 (CYP7A1) using HepaRG (AID 2283496)
Summary of the method: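 HepaRG, 48 h exposure, 8-pt half-log series from 100 uM, 0.5% DMSO vehicle, duplicates. Readout: TaqMan qRT-PCR mRNA vs three housekeeping genes; bidirectional curve fit against DMSO baseline.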

[8] = read-out: Glutathione S-Transferase (GSTA2), GSTA2 (gene 2939); assay: LTEA_HepaRG_GSTA2: Life Technologies and Expression Analysis (LTEA) Assay for Glutathione S-Transferase (GSTA2) using HepaRG (AID 2283497)
Summary of the method: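 GSTA2 transcript levels came from Fluidigm TaqMan qRT-PCR normalized to three housekeeping genes, fitted in both directions against DMSO. HepaRG cultures received chemicals for 48 h in serum-free induction medium (0.5% DMSO), 8 half-log concentrations up to 100 uM, duplicate.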

[9] = read-out: Glutamate-cysteine ligase catalytic (GCLC), GCLC (gene 2729); assay: LTEA_HepaRG_GCLC: Life Technologies and Expression Analysis (LTEA) Assay for Glutamate-cysteine ligase catalytic (GCLC) using HepaRG (AID 2283498)
Summary of the method: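 Expression by TaqMan qRT-PCR, normalized to three housekeeping genes (ACTB, GAPDH, POLR2A), with up- or down-regulation fitted against DMSO. HepaRG cells dosed in duplicate for 48 h with 8 half-log concentrations up to 100 uM, vehicle 0.5% DMSO.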

[10] = read-out: growth arrest and DNA damage 45 (GADD45G), GADD45G (gene 10912); assay: LTEA_HepaRG_GADD45G: Life Technologies and Expression Analysis (LTEA) Assay for growth arrest and DNA damage 45 (GADD45G) using HepaRG (AID 2283499)
Summary of the method: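 Differentiated human HepaRG cells in serum-free induction medium were exposed for 48 h to 8 half-log concentrations up to 100 uM in 0.5% DMSO, in duplicate. GADD45G mRNA was measured by TaqMan qRT-PCR, normalised to ACTB, GAPDH and POLR2A, and fitted bidirectionally against DMSO.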

[11] = read-out: Glutamate-cysteine ligase regulatory (GCLM), GCLM (gene 2730); assay: LTEA_HepaRG_GCLM: Life Technologies and Expression Analysis (LTEA) Assay for Glutamate-cysteine ligase regulatory (GCLM) using HepaRG (AID 2283500)
Summary of the method: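 GCLM expression quantified by qRT-PCR, normalized to three housekeeping genes, after 48 h chemical treatment of HepaRG cells in duplicate at 8 concentrations (top 100 uM, half-log steps, 0.5% DMSO). Changes fitted both directions against vehicle.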

[12] = read-out: Glutathione S-transferase M3 (GSTM3), GSTM3 (gene 2947); assay: LTEA_HepaRG_GSTM3: Life Technologies and Expression Analysis (LTEA) Assay for Glutathione S-transferase M3 (GSTM3) using HepaRG (AID 2283501)
Summary of the method: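 Differentiated HepaRG cells in serum-free induction medium were exposed in duplicate for 48 h to 8 half-log concentrations up to 100 uM in 0.5% DMSO. GSTM3 mRNA was measured by TaqMan qRT-PCR, normalized to ACTB/GAPDH/POLR2A, and fitted bidirectionally versus DMSO.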

[13] = read-out: Heat shock 70 kDa protein 1 (HSPA1A), gene 3303; assay: LTEA_HepaRG_HSPA1A: Life Technologies and Expression Analysis (LTEA) Assay for Heat shock 70 kDa protein 1 (HSPA1A) using HepaRG (AID 2283502)
Summary of the method: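 HSPA1A expression measured by qRT-PCR with ACTB/GAPDH/POLR2A normalization; curves fitted in both directions relative to DMSO vehicle. Exposure: 48 h in HepaRG cells, duplicate 8-point half-log series from 100 uM, 0.5% DMSO, serum-free induction medium.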

[14] = read-out: Hypoxia-inducible factor 1-alpha (Homo sapiens) (UniProt Q16665); assay: LTEA_HepaRG_HIF1A: Life Technologies and Expression Analysis (LTEA) Assay for Hypoxia-inducible factor 1 (HIF1A) Trancription factor using HepaRG (AID 2283503)
Summary of the method: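 HIF1A transcript level read by qRT-PCR (ACTB, GAPDH, POLR2A normalization) after 48 h chemical exposure of HepaRG cultures. Eight half-log concentrations, top 100 uM, 0.5% DMSO vehicle, duplicates; bidirectional curve fit against DMSO baseline.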

[15] = read-out: Early growth response protein 1 (EGR1) transcription factor, EGR1 (gene 1958); assay: LTEA_HepaRG_EGR1: Life Technologies and Expression Analysis (LTEA) Assay for Early growth response protein 1 (EGR1) transcription factor using HepaRG (AID 2283490)
Summary of the method: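 EGR1 transcript levels quantified by qRT-PCR (Fluidigm arrays) against three housekeeping genes after 48 h chemical exposure of HepaRG cells. Eight-point half-log series topping at 100 uM, 0.5% DMSO vehicle, analyzed for gain or loss.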

Chain of Cytochrome P450 3A4 (Homo sapiens) (P08684 whole entry, looked up): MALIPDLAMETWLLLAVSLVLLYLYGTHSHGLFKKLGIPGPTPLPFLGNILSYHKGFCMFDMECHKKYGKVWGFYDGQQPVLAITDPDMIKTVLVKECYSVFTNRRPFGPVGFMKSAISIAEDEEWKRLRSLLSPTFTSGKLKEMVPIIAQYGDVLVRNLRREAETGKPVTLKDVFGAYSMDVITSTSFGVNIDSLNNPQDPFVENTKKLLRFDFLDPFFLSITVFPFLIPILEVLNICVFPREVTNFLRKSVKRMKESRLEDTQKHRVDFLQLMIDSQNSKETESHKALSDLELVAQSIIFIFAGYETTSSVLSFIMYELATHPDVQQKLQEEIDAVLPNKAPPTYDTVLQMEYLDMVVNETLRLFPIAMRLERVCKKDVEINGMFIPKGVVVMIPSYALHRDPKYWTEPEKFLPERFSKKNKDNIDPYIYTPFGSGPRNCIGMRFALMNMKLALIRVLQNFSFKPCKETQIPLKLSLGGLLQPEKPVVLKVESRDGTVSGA
Chain of Cytochrome P450 3A7 (Homo sapiens) (P24462 whole entry, looked up): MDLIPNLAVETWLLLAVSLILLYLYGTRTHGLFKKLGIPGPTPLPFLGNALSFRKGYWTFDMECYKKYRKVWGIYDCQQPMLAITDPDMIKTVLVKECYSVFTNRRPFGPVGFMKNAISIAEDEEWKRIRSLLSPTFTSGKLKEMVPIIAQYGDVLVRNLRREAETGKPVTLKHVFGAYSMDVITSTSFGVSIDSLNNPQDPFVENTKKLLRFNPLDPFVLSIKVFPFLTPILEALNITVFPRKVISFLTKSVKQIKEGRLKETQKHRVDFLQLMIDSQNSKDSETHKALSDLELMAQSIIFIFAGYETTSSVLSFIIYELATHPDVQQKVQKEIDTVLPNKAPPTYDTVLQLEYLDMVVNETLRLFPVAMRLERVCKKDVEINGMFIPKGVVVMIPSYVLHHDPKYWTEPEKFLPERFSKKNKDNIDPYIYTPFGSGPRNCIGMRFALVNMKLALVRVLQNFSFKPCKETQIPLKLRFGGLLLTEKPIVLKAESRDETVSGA
Chain of Hypoxia-inducible factor 1-alpha (Homo sapiens) (Q16665 whole entry, looked up): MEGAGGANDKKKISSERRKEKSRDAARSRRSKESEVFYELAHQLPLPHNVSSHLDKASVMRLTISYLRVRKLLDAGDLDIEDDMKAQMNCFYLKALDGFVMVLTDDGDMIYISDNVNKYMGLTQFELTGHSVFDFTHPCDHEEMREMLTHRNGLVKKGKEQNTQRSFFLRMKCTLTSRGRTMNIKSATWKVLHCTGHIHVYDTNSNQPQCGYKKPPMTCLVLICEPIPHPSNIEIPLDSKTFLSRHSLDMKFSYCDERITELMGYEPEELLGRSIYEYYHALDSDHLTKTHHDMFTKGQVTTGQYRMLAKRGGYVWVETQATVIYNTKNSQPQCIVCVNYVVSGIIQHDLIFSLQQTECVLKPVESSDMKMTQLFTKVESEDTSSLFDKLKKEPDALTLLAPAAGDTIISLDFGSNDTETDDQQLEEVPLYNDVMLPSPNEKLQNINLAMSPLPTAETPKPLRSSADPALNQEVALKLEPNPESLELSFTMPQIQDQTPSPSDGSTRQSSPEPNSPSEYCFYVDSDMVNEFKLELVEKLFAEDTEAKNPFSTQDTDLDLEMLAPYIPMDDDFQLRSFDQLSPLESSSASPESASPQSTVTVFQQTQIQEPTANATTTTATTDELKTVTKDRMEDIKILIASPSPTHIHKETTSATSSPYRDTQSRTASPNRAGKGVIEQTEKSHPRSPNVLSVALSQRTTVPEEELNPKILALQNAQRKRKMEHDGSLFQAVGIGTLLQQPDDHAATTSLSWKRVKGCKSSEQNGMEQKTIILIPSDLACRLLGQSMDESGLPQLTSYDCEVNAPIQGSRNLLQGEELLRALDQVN

`CC(C)[C@H](C(=O)O[C@H](C#N)c1cccc(Oc2ccccc2)c1)c1ccc(Cl)cc1` was tested, and the outcome (CYP2C9 (gene 1559)) was “inactive”, the AC50 (CYP2E1 (gene 1571)) was 50 µM (active) and the outcome (CYP4A11 (gene 1579)) was “inactive”. The AC50 [1] was 10.5 µM (active), the outcome [2] was “inactive” and the outcome [3] was “inactive”. For the same molecule, the outcome [4] was “inactive”, the outcome (CYP3A5 (gene 1577)) was “inactive” and the outcome [5] was “inactive”. For the same molecule, the outcome [6] was “inactive”, the outcome [7] was “inactive” and the outcome [8] was “inactive”. The outcome [9] was “inactive”, the outcome [10] was “inactive” and the outcome [11] was “inactive”. For the same molecule, the outcome [12] was “inactive”, the outcome [13] was “inactive” and the outcome [14] was “inactive”.
With `CCOC(=O)COc1cc(-c2nn(C)c(OC(F)F)c2Cl)c(F)cc1Cl` the outcome (CYP2C9 (gene 1559)) was “inactive”, the AC50 (CYP2E1 (gene 1571)) was 16.3 µM (active) and the outcome (CYP4A11 (gene 1579)) was “inactive”. The AC50 [1] was 22.8 µM (active), the outcome [2] was “inactive” and the outcome [15] was “inactive”. For the same molecule, the outcome [3] was “inactive”, the AC50 [4] was 30.1 µM (active) and the outcome (CYP3A5 (gene 1577)) was “inactive”. The outcome [5] was “inactive”, the outcome [7] was “inactive” and the outcome [8] was “inactive”. For the same molecule, the outcome [9] was “inactive”, the outcome [10] was “inactive” and the outcome [11] was “inactive”. For the same molecule, the outcome [12] was “inactive”, the outcome [13] was “inactive” and the outcome [14] was “inactive”.
`CCOP(=S)(Oc1cnc(C(C)(C)C)nc1)OC(C)C` (configuration not stated) was tested, and the outcome (CYP2C9 (gene 1559)) was “inactive”, the AC50 (CYP2E1 (gene 1571)) was 26.8 µM (active) and the AC50 (CYP4A11 (gene 1579)) was 50 µM (active). The AC50 [1] was 13.9 µM (active), the outcome [2] was “inactive” and the outcome [15] was “inactive”. The outcome [3] was “inactive”, the outcome [4] was “inactive” and the outcome (CYP3A5 (gene 1577)) was “inactive”. The AC50 [5] was 2.01 µM (active), the AC50 [7] was 4.63 µM (active) and the outcome [8] was “inactive”. For the same molecule, the outcome [9] was “inactive”, the outcome [10] was “inactive” and the outcome [11] was “inactive”. For the same molecule, the outcome [12] was “inactive”, the outcome [13] was “inactive” and the outcome [14] was “inactive”.
For `CC(C1CC1)C(O)(Cn1cncn1)c1ccc(Cl)cc1` (configuration not stated), the outcome (CYP2C9 (gene 1559)) was “inactive”, the AC50 (CYP2E1 (gene 1571)) was 49.5 µM (active) and the AC50 (CYP4A11 (gene 1579)) was 49.8 µM (active). The AC50 [1] was 3.9 µM (active), the AC50 [2] was 72.3 µM (active) and the outcome [15] was “inactive”. The outcome [3] was “inactive”, the AC50 [4] was 2.25 µM (active) and the outcome (CYP3A5 (gene 1577)) was “inactive”. The AC50 [5] was 12.5 µM (active), the AC50 [7] was 18.8 µM (active) and the AC50 [8] was 76.7 µM (active). The outcome [9] was “inactive”, the outcome [10] was “inactive” and the outcome [11] was “inactive”. The outcome [12] was “inactive”, the outcome [13] was “inactive” and the outcome [14] was “inactive”.
